Assay outcomes as filed in PubChem BioAssay.
KB-V1 cytotox = KB-V1 MDR subline cytotoxicity | AID 1347076 | actives 3.4% (n = 400,000) | KB-V1 MDR cells viability, CellTiter-Glo, 72 h | Potency, µM (highest dose often 46.1 µM), hits mostly cytotoxic; further: on the % scale 0 is the no-effect control and ±100 the full control effect; nearly all actives have a fitted effect of over 60% in size
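In this primary screen, KB-V1 cells overexpressing P-gp are incubated with library compounds (lowest to highest concentration) for 72 h at 37 degrees C before a luminescent ATP viability read.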
RORg inh = inhibitors of mouse ROR gamma transcriptional activity; Drosophila S2 Gal4-RORgamma UAS-luciferase reporter, 20 h; actives 5.4% (n = 310,000); AID 2551; P51450; Potency, µM (doses to about 53.6 µM), for the others: at the top dose activity change, negative = inhibition, most hits filed as inhibitors; further: on the % scale 0 is the no-effect control and ±100 the full control effect; nearly all actives have a fitted effect of over 60% in size
Target sequence (P51450 whole entry, looked up, the tested form may be a part): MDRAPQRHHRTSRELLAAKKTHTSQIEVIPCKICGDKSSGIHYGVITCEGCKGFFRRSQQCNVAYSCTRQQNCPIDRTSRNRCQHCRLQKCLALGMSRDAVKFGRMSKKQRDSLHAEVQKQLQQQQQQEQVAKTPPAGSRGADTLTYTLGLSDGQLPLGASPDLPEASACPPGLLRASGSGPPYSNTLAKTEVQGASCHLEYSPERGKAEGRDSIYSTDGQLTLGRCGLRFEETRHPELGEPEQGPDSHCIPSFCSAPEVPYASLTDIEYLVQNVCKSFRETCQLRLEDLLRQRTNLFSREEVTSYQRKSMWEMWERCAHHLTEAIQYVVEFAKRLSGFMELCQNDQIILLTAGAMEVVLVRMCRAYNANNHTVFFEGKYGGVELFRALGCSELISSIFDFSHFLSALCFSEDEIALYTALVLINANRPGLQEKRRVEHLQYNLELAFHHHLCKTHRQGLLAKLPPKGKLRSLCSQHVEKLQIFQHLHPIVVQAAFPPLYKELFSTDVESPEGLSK
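Drosophila S2 cells stably expressing Gal4-DBD/mouse RORγ fusion under metallothionein promoter plus UAS-luciferase; compound 1 h, then 700 uM CuSO4 induction for 20 h at ambient temperature; inhibition read as reduced luminescence.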
KB-3-1 cytotox = KB-3-1 parental cell cytotoxicity; KB-3-1 viability, CellTiter-Glo ATP luminescence, 72 h; Potency, µM (highest dose often 46.1 µM), actives largely listed as cytotoxic; actives 1.4% (n = 400,000); further: on the % scale 0 is the no-effect control and ±100 the full control effect; nearly all actives have a fitted effect of over 60% in size
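Parental KB-3-1 viability, qHTS format: 72 h compound exposure, 37 °C; CellTiter-Glo; media-only wells and DMSO plates as controls; concentration-effect fits on corrected data.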
MCF10A rereplic = induces DNA re-replication in MCF 10a normal breast cells | MCF 10A DNA re-replication, Hoechst nuclear intensity, 48 h | Potency, µM (titrated, usually from 46.1 µM), inactives show at the highest dose activity, positive = re-replication, actives largely listed as activators | actives 2.9% (n = 350,000); further: % of control where 0% means no effect; nearly all actives have a fitted effect of over 50% in size
SW480 rerep = induces DNA re-replication in SW480 colon adenocarcinoma cells. AID 624297. actives 1.8% (n = 340,000). SW480 DNA re-replication, Hoechst DNA content imaging, 48 h. Potency, µM (titrated, usually from 46.1 µM), for the others: at the top dose re-replication activation, most hits filed as activators; further: % of control where 0% means no effect; nearly all actives have a fitted effect of over 55% in size
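Cells (250 per well) received 23 nL compound or DMSO by pin tool and were kept 48 hr at 37 C, 5% CO2. Nuclei were then stained with Hoechst for 40 min and scanned for DNA content.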
Gal4-VP16 FLuc = counter-screen for ROR gamma inhibitors: Gal4-VP16 reporter; Potency, µM (series often up to 53.6 µM), without a hit: at the highest dose activity, negative = inhibition, actives largely listed as inhibitors; Drosophila S2 Gal4-VP16 UAS-luciferase, luminescence, 20 h; actives 3.5% (n = 310,000);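 further: Gal4-VP16 expression switched on by copper sulfate through the metallothionein promoter; on the % scale 0 is the no-effect control and ±100 the full control effect; nearly all actives have a fitted effect of over 50% in size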
Active calls of the source: *; i = inactive; ? = inconclusive; / = no result shown; ! = repeats disagree; [ ] = remark or other dose. Sampled rows, rich in hits. Any-hit rate of the full collection: about 10%. The call rests on the fitted dose curve; in most records, active means well fitted curve in the direction sought with a large enough effect; inconclusive means small, poorly fitted or top-dose-only effect, or another doubt; inactive means no such curve, though single readings can be large; an effect the other way counts as inactive or inconclusive. Potency means the concentration at half of the fitted maximal effect.

SMILES | KB-V1 cytotox | RORg inh | KB-3-1 cytotox | MCF10A rereplic | SW480 rerep | Gal4-VP16 FLuc
COC(=O)C1=C(c2ccc(F)cc2OCc2ccccc2)C[C@@H]2CC[C@H]1N2C(=O)NCc1ccc(F)cc1 | i | / | ? | ? | 0.517µM* | /
O=C1NC(=O)C(CCc2ccncc2)(Cc2cccc(Cl)c2Cl)C(=O)N1c1ccc(Br)cc1 (stereo not drawn) | 8.2µM* | 40.2% | 5.17µM* | 4.61µM* | 11.6µM* | -22.9%
CNC(C)[C@@H](O)c1ccc(O)cc1 (stereo partly drawn) | / | 14.8% | / | -3.4% | -0.1% | -13.2%
COC(=O)C[C@](O)(CCCC(C)(C)O)C(=O)O[C@@H]1C(OC)=C[C@]23CCCN2CCc2cc4c(cc2[C@H]13)OCO4 | / | ? | / | ? | 25.6% | ?
CC(C)CC(NC(=O)C1CCCCC1)C(=O)N1CCC2(CC1)OCCO2 (stereo not drawn) | 10.3µM* | 9.6% | i | -1.0% | -7.8% | 3.3%
CCCCCCCCCCCCC/C=C/[C@@H](O)[C@@H](N)COP(=O)([O-])OCC[N+](C)(C)C | / | -13.4% | / | / | / | -28.6%
O=c1[nH]c(=O)n(-c2ccc(Cl)cc2)c(O)c1C=Nc1ccc(S(=O)(=O)Nc2nccs2)cc1 | i | 2.5% | i | 2.9% | 2.5% | -15.3%
Clc1ccc2c(c1)C(OC1CN3CCC1CC3)c1ccccc1CS2 (stereo not drawn) | 16.4µM* | -41.8% | ? | ? | ? | ?
c1ccc(N2CCC3(CCNCC3)CC2)nc1 | / | 13.0% | / | / | / | -7.4%
NC(=O)c1c(Br)n(C2OC(CO)C(O)C2O)c2ncnc(N)c12 (stereo not drawn) | 9.2µM* | / | 4.11µM* | 2.31µM* | ? | /
CC(=O)C(O)C(c1ccccc1)c1c(O)c2ccccc2oc1=O (stereo not drawn) | / | 2.4% | / | / | / | -2.2%
Cc1nc2cc(C(F)(F)F)ccc2n1C1CCN(Cc2nnnn2Cc2ccc3c(c2)OCO3)CC1 | 18.4µM* | -3.9% | ? | ? | 13.8% | -7.5%
Cc1ccc(Cn2cccc(C(=O)Nc3cc(C)on3)c2=O)cc1 | i | / | i | / | / | /
CN1C[C@H](CNC(=O)OCc2ccccc2)C[C@H]2c3cccc4c3c(cn4C)C[C@@H]21 | / | ? | / | / | / | -7.4%
CC(C)NCC(O)c1ccc(C2CCCC2)cc1 (stereo not drawn) | 23.1µM* | -5.8% | i | 12.5% | -22.7% | -10.0%
COC(=O)C1=C(c2ccccc2OCc2ccccc2)C[C@@H]2CC[C@H]1N2C(=O)NCc1ccc(C(C)(C)C)cc1 | i | / | ? | ? | -2.6% | /
CN1CCN(CCOC2c3ccccc3CSc3ccc(Cl)cc32)CC1 (stereo not drawn) | ? | 11.6% | ? | 23.1µM* | ? | 5.0%
CCCN1[C@@H]2C[C@@H](O)CC[C@@H]2C[C@H]1C(=O)OC | / | 0.0% | / | / | / | 0.4%
CC1CCC[C@H](O)CCCCCc2cc(O)cc(O)c2C(=O)O1 (stereo partly drawn) | 20.6µM* | ? | i | 1.3% | -38.7% | ?
ClCCN(CCCl)c1ccc(/C=C/c2sc3ccccc3[n+]2CCCCI)cc1 | i | / | ? | / | / | /
CCC(=O)N1N=C(c2c(O)n(C)c(=O)n(C)c2=O)CC1c1ccccc1 (stereo not drawn) | ? | 11.2µM* | 20.6µM* | 12.4% | ? | -9.6%
Cc1ccc(N2C(=O)CC(=O)NC2=O)cc1 | i | 2.8% | i | -5.6% | -3.4% | -14.4%
COC(=O)C1C(c2ccccc2)C2C(=O)c3c(OC)cc(OC)cc3O[C@@]12c1ccc(OC)cc1 (stereo partly drawn) | / | 4.1%[10 µM] | / | / | / | -10.1%[10 µM]
O=C1CC(N2CCC(n3c(=O)[nH]c4ccccc43)CC2)C(=O)N1c1ccc(F)cc1 (stereo not drawn) | i | -9.2% | i | 1.9% | -0.5% | -1.7%
N#CC1=C(N)Oc2c(c(=O)oc3ccccc23)C1c1cccnc1 (stereo not drawn) | i | -4.4% | ? | 7.9% | 6.0% | -0.7%
CCOC(=O)[C@]12Cc3cc(OC)ccc3[C@H]1N(CC(=O)OC)C(=O)c1cc(OC)ccc12 | ? | / | 4.61µM* | / | / | /
C=CCc1cc(OC)c2c(c1OC)OCO2 | / | -34.6% | / | / | / | ?
Cc1nonc1OCCNCCNc1ccc([N+](=O)[O-])c2cccnc12 | ? | 1.78µM* | ? | 2.3% | -26.0% | 5.01µM*
CN(C)c1ccc(/C=C/[N+](=O)[O-])cc1 | i | 11.2µM* | i | -0.2% | ? | 12.6µM*
